Source: the supplement of paper PMC13380429

System: Vero E6 infected with SARS-CoV-2
Experiment: inhibition of SARS-CoV-2 cytopathic effect; higher = more antiviral protection, active = above 15
Settings: 48 h

Measured: inhibition of SARS-CoV-2 cytopathic effect

NS(=O)(=O)c1cc2c(cc1Cl)NC(C(Cl)Cl)NS2(=O)=O (stereo not given) [trichlormethiazide]
inactive: 1 nM -3.15% | 8.33 nM -5.19% | 100 nM -10.5% | 833.33 nM -3.29% | 10000 nM -8.52%

COc1ccc2cc(OCC3(C(=O)O)CN(C(=O)c4ccc(F)cc4)C3)ccc2c1
inactive: 1 nM 2.48% | 8.33 nM 0% | 100 nM 1.35% | 833.33 nM 2.44% | 10000 nM 1.77%

Cn1c(=O)c2c(ncn2CC2OCCO2)n(C)c1=O [doxofylline]
inactive: 1 nM -0.49% | 8.33 nM -2.41% | 100 nM -0.01% | 833.33 nM -1.59% | 10000 nM -0.77%

CC(C)c1onc(-c2c(Cl)cccc2Cl)c1COc1ccc(/C=C/c2cccc(C(=O)O)c2)c(Cl)c1
inactive: 1 nM 0.86% | 8.33 nM 0.15% | 100 nM -0.17% | 833.33 nM 0.5% | 10000 nM 0.01%

O=C1CC[C@@](c2ccccc2)(C2CCN(Cc3ccc(I)cc3)CC2)C(=O)N1 [iododexetimide]
inactive: 1 nM 1.14% | 8.33 nM -0.02% | 100 nM -0.5% | 833.33 nM -1.35% | 10000 nM -6.84%

CCCC(=O)Nc1ncnc2c1ncn2[C@@H]1O[C@@H]2COP(=O)(O)O[C@H]2[C@H]1OC(=O)CCC [bucladesine]
inactive: 1 nM -1.3% | 8.33 nM -3.37% | 100 nM -2.82% | 833.33 nM 0.58% | 10000 nM 1.04%

Clc1ccc([C@]23CNC[C@H]2C3)cc1Cl [amitifadine]
inactive: 1 nM 0.8% | 8.33 nM 2.82% | 100 nM 0.87% | 833.33 nM 1.86% | 10000 nM 3.82%

CC(C)(C)C(=O)/C(=N/c1ccc(Cl)cc1)NNc1ccc(Cl)cc1
inactive: 1 nM 1.8% | 8.33 nM -0.69% | 100 nM 1.03% | 833.33 nM 0.66% | 10000 nM -7%

NS(=O)(=O)c1cc2c(cc1Cl)NC(C1CC3C=CC1C3)NS2(=O)=O (stereo not given) [cyclothiazide]
inactive: 1 nM 2.43% | 8.33 nM 0.31% | 100 nM 3.55% | 833.33 nM -0.08% | 10000 nM -1.44%
